Experimental data reported in paper PMC7862700, “An all-to-all approach to the identification of sequence-specific readers for epigenetic DNA modifications on cytosine”.

What was measured:
Test in all cases: DAPPL (digital affinity profiling via proximity ligation, sequencing); 10 mM Tris-HCl pH 7.5, 50 mM NaCl, 1 mM DTT, 4% glycerol, room temperature, 30 min; GST-TFs on glutathione beads, 16-mer random dsDNA library, 0.1% formaldehyde crosslink after washing; high values mean tight binding
Conditions in all cases: protein: recombinant; tags: N-terminal GST; dsDNA, one strand shown
FLI1 = target: T1, FLI1 (Homo sapiens, UniProt Q01543 1-452)
T1 sequence: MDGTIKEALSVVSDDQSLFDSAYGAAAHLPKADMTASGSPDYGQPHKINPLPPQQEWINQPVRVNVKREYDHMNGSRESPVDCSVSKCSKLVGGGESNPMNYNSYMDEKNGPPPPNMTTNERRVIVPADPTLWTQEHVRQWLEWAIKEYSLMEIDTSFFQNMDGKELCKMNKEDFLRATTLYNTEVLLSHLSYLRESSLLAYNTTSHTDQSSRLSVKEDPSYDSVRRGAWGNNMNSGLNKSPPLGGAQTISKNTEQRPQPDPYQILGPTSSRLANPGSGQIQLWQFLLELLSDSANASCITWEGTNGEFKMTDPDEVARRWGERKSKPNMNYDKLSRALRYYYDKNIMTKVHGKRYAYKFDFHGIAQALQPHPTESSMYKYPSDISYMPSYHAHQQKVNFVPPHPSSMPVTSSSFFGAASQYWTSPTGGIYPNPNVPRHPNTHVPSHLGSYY
In short: (§1)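 Beads coated with glutathione captured GST-fused human transcription factors that had been expressed in yeast, and the factors were then given DNA barcodes and pooled with a tag-only sample. The pools were incubated with 200 nmole of a random double-stranded 16-mer DNA library in Tris/NaCl/DTT/glycerol buffer for 30 min at room temperature, washed, crosslinked with 0.1% formaldehyde and proximity-ligated with BsaI/T4 ligase at 37 °C for 1 h. PCR amplification and Illumina NextSeq500 sequencing came last. Binding signal is each hexamer's read frequency for a factor divided by its frequency for the tag-only sample.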

ELK1 = target: T2, ELK1 (Homo sapiens, UniProt P19419 1-428)
T2 sequence: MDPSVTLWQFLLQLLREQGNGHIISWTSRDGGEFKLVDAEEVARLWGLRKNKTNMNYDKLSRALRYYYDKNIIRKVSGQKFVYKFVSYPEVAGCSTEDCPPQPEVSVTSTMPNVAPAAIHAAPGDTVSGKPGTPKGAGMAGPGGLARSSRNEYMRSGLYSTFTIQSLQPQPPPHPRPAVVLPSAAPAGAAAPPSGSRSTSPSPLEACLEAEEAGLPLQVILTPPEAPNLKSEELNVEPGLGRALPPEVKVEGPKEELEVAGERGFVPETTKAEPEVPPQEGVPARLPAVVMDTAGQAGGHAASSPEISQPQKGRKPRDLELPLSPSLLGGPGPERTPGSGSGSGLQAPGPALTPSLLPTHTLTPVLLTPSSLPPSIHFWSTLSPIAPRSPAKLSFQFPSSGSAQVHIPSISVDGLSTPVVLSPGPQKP
In short: as §1

GABPA = target: T3, GABPA (Homo sapiens, UniProt Q06546 1-454)
T3 sequence: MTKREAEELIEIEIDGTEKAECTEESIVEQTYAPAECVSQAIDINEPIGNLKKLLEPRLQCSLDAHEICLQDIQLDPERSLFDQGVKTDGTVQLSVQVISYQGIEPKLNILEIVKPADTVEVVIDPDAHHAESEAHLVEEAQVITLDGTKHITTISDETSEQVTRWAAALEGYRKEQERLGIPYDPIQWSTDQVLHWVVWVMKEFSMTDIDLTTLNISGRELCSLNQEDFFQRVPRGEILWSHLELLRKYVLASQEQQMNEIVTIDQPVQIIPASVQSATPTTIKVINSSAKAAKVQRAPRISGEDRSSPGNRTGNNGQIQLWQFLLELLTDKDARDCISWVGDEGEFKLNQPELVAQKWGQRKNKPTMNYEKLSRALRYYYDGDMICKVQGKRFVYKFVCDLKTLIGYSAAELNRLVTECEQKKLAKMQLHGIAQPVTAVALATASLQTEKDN
In short: as §1

ERG = target: T4, ERG (Homo sapiens, UniProt P11308 1-479)
T4 sequence: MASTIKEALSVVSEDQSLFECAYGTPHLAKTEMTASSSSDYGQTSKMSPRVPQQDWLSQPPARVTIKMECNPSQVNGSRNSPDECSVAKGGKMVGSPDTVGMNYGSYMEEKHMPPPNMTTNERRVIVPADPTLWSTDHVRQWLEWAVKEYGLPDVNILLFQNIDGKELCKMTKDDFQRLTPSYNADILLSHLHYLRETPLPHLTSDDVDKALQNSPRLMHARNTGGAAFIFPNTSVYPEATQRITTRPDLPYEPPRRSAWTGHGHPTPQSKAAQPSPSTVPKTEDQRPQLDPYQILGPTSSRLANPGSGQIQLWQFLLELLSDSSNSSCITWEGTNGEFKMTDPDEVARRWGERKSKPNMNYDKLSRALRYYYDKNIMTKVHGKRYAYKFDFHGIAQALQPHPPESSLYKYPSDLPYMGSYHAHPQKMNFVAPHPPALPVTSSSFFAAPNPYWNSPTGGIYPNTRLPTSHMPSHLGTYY
In short: as §1

ELF1 = ELF1 (Homo sapiens, UniProt P32519 1-619)
In short: as §1

EHF = target: T5, EHF (Homo sapiens, UniProt Q9NZC4 1-300)
T5 sequence: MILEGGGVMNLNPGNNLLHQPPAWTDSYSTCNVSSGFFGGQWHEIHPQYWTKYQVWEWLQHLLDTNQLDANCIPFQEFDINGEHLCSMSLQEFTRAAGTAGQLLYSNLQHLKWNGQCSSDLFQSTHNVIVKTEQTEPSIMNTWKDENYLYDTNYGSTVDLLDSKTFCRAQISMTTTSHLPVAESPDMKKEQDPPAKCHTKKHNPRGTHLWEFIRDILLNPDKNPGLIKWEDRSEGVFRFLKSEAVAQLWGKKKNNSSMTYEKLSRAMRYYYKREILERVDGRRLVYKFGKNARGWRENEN
In short: as §1

SPI1 = SPI1 (Homo sapiens, UniProt P17947 1-270)
In short: as §1

SPIB = SPIB (Homo sapiens, UniProt Q01892 1-262)
In short: as §1

ELK3 = target: T6, ELK3 (Homo sapiens, UniProt P41970 1-407)
T6 sequence: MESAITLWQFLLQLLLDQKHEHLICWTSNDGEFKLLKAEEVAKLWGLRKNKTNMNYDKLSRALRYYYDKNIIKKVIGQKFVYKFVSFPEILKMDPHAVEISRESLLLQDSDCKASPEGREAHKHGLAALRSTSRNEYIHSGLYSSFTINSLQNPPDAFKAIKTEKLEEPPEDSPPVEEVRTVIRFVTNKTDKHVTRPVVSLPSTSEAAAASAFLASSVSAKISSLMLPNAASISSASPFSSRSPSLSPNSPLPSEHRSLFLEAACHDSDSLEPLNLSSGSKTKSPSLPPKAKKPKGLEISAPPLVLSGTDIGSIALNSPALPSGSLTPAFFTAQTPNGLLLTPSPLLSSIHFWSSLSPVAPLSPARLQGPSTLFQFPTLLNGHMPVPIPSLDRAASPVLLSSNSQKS
In short: as §1

ELF1, sequence (P32519 whole entry): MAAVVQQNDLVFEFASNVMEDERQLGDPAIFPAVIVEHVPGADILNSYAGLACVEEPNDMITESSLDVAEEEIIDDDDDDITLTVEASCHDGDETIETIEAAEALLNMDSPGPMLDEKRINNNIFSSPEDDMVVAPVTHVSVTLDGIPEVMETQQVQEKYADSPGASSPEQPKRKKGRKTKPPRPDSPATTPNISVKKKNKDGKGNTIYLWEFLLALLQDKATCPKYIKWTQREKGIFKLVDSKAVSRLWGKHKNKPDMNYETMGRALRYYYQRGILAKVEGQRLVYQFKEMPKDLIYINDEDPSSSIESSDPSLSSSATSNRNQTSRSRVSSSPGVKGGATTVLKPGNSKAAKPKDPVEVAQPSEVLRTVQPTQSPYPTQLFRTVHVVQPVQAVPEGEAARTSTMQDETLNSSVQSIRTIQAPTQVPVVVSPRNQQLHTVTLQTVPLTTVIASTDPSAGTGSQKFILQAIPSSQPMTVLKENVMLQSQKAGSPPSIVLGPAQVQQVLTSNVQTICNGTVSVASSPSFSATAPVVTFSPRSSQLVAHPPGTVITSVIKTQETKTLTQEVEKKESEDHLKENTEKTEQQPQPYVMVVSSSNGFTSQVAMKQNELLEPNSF
SPIB, sequence (Q01892 whole entry): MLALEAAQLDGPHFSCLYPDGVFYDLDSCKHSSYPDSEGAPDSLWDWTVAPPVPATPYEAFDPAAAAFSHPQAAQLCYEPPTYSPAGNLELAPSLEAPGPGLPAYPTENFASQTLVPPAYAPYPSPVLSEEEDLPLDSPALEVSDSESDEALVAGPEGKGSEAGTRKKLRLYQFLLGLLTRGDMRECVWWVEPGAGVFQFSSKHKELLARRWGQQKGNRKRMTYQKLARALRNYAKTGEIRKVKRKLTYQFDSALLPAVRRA

## CTAGGT
FLI1
  binding signal: 1.07 fold enrichment (6-mer frequency, TF over GST control)
ELK1
  binding signal: 1.13 fold enrichment (6-mer frequency, TF over GST control)
GABPA
  binding signal: 1.05 fold enrichment (6-mer frequency, TF over GST control)
ERG
  binding signal: 1.14 fold enrichment (6-mer frequency, TF over GST control)
ELF1
  binding signal: 1.2 fold enrichment (6-mer frequency, TF over GST control)
EHF
  binding signal: 1.09 fold enrichment (6-mer frequency, TF over GST control)
SPI1
  binding signal: 1.05 fold enrichment (6-mer frequency, TF over GST control)
SPIB
  binding signal: 1.13 fold enrichment (6-mer frequency, TF over GST control)
ELK3
  binding signal: 1.13 fold enrichment (6-mer frequency, TF over GST control)
